Drawing on PubChem BioAssay AID2314 (National Center for Advancing Translational Sciences (NCATS), 2010), this text covers max response for 59 compounds.

SMILES strings stand for the structures. Where “and” joins values, the source holds several entries; their conditions need not be identical. Identical values can stand only once. About 37,000 (12%) of roughly 300,000 compounds were called active. Only a selection was taken, and actives are over-represented in it overall. Unmarked numbers belong to inactive results. No stated cut-off is given here; in the data, active means max response mostly above about 13% (no sharp cut-off); inactive means mostly below about 14%.

This experiment in a line: Cycloheximide Counterscreen for Small Molecule Inhibitors of Shiga Toxin. Further: read at 38.3 µM for the half of the compounds with a filed dose; 0% is about no effect. To be noted: cell reporter, cycloheximide protein synthesis inhibition counterscreen; stronger effect = higher value.
Regarding `CN(C)S(=O)(=O)c1ccc(C(=O)NCCN=C2NS(=O)(=O)c3ccccc32)cc1`, the max response is -3.08%.

Consider `COc1cc(/C=C/C(=O)OCC(=O)N2CCOCC2)ccc1OCC#N`, for which the max response was -1.28%.

With `O=C(CCS(=O)(=O)c1ccc2c(c1)NC(=O)CS2)NCc1ccccc1Cl`, the max response is -3.16%.

Take `CCC(CC)c1nnc(NC(=O)C2CCN(C(=O)c3ccco3)CC2)s1`: the max response is -2.36%.

For the compound `CCOc1ccc(C2C3=C(CCCC3=O)N(CC(=O)O)C3=C2C(=O)CCC3)cc1`, the max response is -3.14%.

With `Cc1c(NS(=O)(=O)c2ccc(NC3CCCC3)c([N+](=O)[O-])c2)c(=O)n(-c2ccccc2)n1C`, the max response is -1.22%.

In the case of `Nc1nc(Nc2ccccc2F)nc(NC2CCCCC2)c1[N+](=O)[O-]`, the max response was -1.02%.

For `O=C(COC(=O)c1cccc(Br)c1)Nc1cccc2c1C(=O)c1ccccc1C2=O`, the max response was 25.2% (active).

For the compound `COc1ccc(-n2nc(C(=O)NCC(=O)N3CCCCCC3)c3ccccc3c2=O)cc1Cl`, the max response was 1.06%.

In the case of `O=[N+]([O-])c1cccc(/C([O-])=C(/C(=S)Nc2ccccc2F)[n+]2ccccc2)c1`, the max response is 44.3% (active).

Take `COC(=O)CCCCCN1C(=O)NC(c2ccc(-c3ccccc3)cc2)C(C(=O)OCc2ccccc2)=C1C` (centres undefined): the max response is -3.62%.

Consider `CCOc1ccc(N(CC(=O)NCCOc2ccccc2OC)S(=O)(=O)c2ccccc2)cc1`, for which the max response is 1.62%.

With `Cc1ccc(C(=O)NNc2ncnc3ccccc23)cc1`, the max response was 37.5% (active).

`COc1ccc(N2C(=O)CN=C2Nc2cccc(C)c2C)cc1OC`: the max response is 1.91%.

With `COc1cccc(CSc2nc3nc(C)cc(C)n3n2)c1`, the max response is 3.55%.

Turning to `CCCCOC(=O)c1[nH]c(C)c(C(=O)OC)c1C`, the max response is 60.6% (active).

Turning to `CCc1ccc(NC(=O)COC(=O)c2cccs2)cc1`, the max response is 51.3% (active).

`O=C(N/N=C/c1ccc(O)c(O)c1)C1c2ccccc2Oc2ccccc21`: the max response is -0.597%.

In the case of `COc1ccc(S(=O)(=O)NNC(=O)Nc2ccc(C)cc2)c(OC)c1`, the max response is 0.87%.

With `COc1ccc(-c2c3c(=O)n(C)c(=O)n(C)c3cn2NC(C)=O)cc1`, the max response was -6.45%.

As to `COCCNC(=O)c1ccccc1NS(=O)(=O)c1ccc(C)c([N+](=O)[O-])c1`, the max response is -2.35%.

In the case of `O=C(CNC(=O)c1cccnc1)N/N=C/c1cccnc1`, the max response is -3.21%.

As to `O=C(NCc1ccc(Cl)cc1)c1cc(=O)nc2sc(-c3ccccc3)nn12`, the max response is -4.5%.

As to `COC(=O)c1sccc1NC(=O)c1cc(OC)c(OC)c(OC)c1`, the max response was 1.99%.

With `CCc1ccc(NC(=O)Nc2ccncc2)cc1`, the max response is 28.8% (active).

Consider `CC(C)(c1ccccc1)c1ccc(OCCN2CCCC2)cc1`, for which the max response was 2.15%.

For the compound `O=C(CC1C(=O)NCCN1CC(c1ccccc1)c1ccccc1)NCC1CCOCC1` (centres undefined), the max response is -4.31%.

Regarding `Cc1ccc(CN2CCN(c3ncccn3)CC2)c(C)c1`, the max response was 1.42%.

For the compound `COc1ccc(NC(=O)c2sc(N)nc2-c2ccccc2)cc1`, the max response was 1.95%.

Turning to `Cc1c(Cl)cccc1NC(=O)CCC(=O)N/N=C/c1ccco1`, the max response is -1.66%.

Turning to `C=CCN(CC=C)C(=O)COC(=O)c1n[nH]c2ccccc12`, the max response is -0.5%.

For `CCOC(=O)C1Sc2[nH]c(=O)sc2C(c2ccc(Cl)cc2)C1C(=O)OCC` (centres undefined), the max response is -1.02%.

Consider `Clc1ncn(CCOc2ccccc2)c1Cl`, for which the max response is -2.48%.

`Brc1ccccc1C1Nc2cccc3cccc(c23)N1`: the max response was -2.34%.

Consider `O=C(NC(=S)NC1CCCCC1)c1ccc(Cl)cc1`, for which the max response is -1.68%.

`Cc1nc(-c2nnc(SCC(=O)Nc3cc(C(F)(F)F)cc(C(F)(F)F)c3)n2C)cs1`: the max response was -0.852%.

As to `O=C1/C(=C/c2ccc3c(c2)OCO3)Oc2cc(OCC(=O)N3CC(O)C[C@H]3C(=O)O)ccc21` (some centres undefined), the max response is 0.739%.

As for `Cc1cccc(NC(=O)NC(=S)NC(=O)c2ccccc2)c1`, the max response was 42.2% (active).

As for `Cc1ccc(-n2c(C)cc(/C=N\NC(=O)CC(=O)NC(C)C)c2C)cc1`, the max response is -4.19%.

With `O=C(CSc1nc2ccccc2[nH]1)Nc1nc(-c2ccccc2)c(-c2ccccc2)o1`, the max response is 0.677%.

Consider `O=C(NC1=NCCS1)c1ccc(Cl)s1`, for which the max response is 66.8% (active).

As to `COc1ccc(CNc2cc(C)cc(C)c2)cc1OC`, the max response is -1.54%.

Consider `CCn1cc(C(=O)N[C@@H](C)C(=O)NCCO)c(=O)c2cc3c(cc21)OCO3`, for which the max response is -1.13%.

For the compound `CNC(=O)c1sc(NCc2ccccc2OC)nc1C`, the max response is -3.72%.

For the compound `COc1ccc(-c2nnc(NC(=O)CS(=O)(=O)c3ccc(Cl)cc3)o2)c(OC)c1`, the max response was 13.7%.

Consider `CCOC(=O)c1cc2c(=O)[nH]c(C(Cl)(Cl)Cl)nc2o1`, for which the max response is 7.51%.

As to `CCCCCCOC(=O)NCC(O)c1ccccc1` (centres undefined), the max response is 29.3% (active).

Regarding `O=S(=O)(O)c1nc2ccccc2n1Cc1ccc(Cl)cc1Cl`, the max response is -2.23%.

As for `COc1ccc(NC(=O)CCCC2CCCCC2)c(OC)c1`, the max response is 31.1% (active).

Take `COC(=O)c1cc(N2CCNCC2)nc2ccccc12`: the max response was -0.723%.

For the compound `Cc1nc2ccccc2nc(C)c1=NOCc1ccc(Cl)cc1Cl`, the max response is 39.1% (active).

For `CN(C(=O)c1ccno1)c1nnc(-c2cccnc2)s1`, the max response was 7.05%.

Regarding `Cc1cccc(OCC(O)CN2CCN(S(=O)(=O)c3ccc(C)cc3C)CC2)c1` (centres undefined), the max response is 6.97%.

`Cc1nn(Cc2ccccc2)c(C)c1NS(=O)(=O)c1ccccc1`: the max response was 5.29%.

For the compound `CCN1C(=NCCc2cccnc2)N[C@@H](c2ccccc2)C(C(=O)OC)=C1C`, the max response is 1.37% and -1.46%.

Regarding `COC(c1ccccc1)c1nnc(CCC(=O)N2CCN(CCOc3ccccc3)CC2)o1` (centres undefined), the max response was -3.13%.

For `O=C(CN1CCN(c2ccc(F)cc2)CC1)Nc1ccccc1`, the max response was -1.97%.

Consider `CC(C)NC(=O)c1ccc(Cl)cc1Cl`, for which the max response was 8.78%.

On to `O=C(CSc1nccc(=O)[nH]1)Nc1ccc(N2CCOCC2)c(Cl)c1`, for which the max response was -2.31%.
